According to PubChem BioAssay (NCI):
The panel holds about 83,000 compounds, 20% with a hit somewhere; the sample as a whole holds those more often.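 Assay: single dose, 48 h. Readout: percent growth (0 = no net growth; negative = cell death). Active: <10.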 Unmarked numbers belong to inactive results. The source made the active and inactive calls.

test system: NCI-H23 lung; experiment: NCI-60 one-dose screen, 48 h (100 = growth as untreated, 0 = no growth, -100 = all killed); conditions: 10 µM unless noted

SMILES | growth
Cc1[nH]ccc2cc3nc4ccccc4c3cc12 | 39.4%
NS(=O)(=O)c1ccc(-n2ncc3c(N/N=C/c4ccccc4)ncnc32)cc1 | 80.6%
O=C(C(=O)c1cc(Br)ccc1O)c1cc(Br)ccc1O | 19.8%
COc1ccc(-c2cnc(SCC(=O)Nc3ccc(-c4nc5ccccc5s4)cc3)n2-c2ccc(OC)cc2)cc1 | 101%
N#CSCC1CC(O)(c2ccccc2)C(c2ccccc2)C(c2ccc(Cl)cc2)O1 (stereo not given) | -78.6% (active)
OCc1n(Cc2ccc3ccccc3c2)cc[n+]1Cc1ccc2ccccc2c1 | 67.7%
c1ccc(-c2nc(Nc3nccnn3)c3ccccc3n2)cc1 | 90.4%
CCOC(=O)/C=C1/SC(=Nc2ccc(C#N)cc2)N(Cc2ccco2)C1=O | 70.6%
Cc1cnc2nc(-c3ccc(N(C)C)cc3)cn2c1 | 93.2%
COc1ccc2c(c1)c(CC(=O)[Se]C)c(C)n2C(=O)c1ccc(Cl)cc1 | 5.36% (active)
COc1cc(/C=C/C(=O)C(C(=O)/C=C/c2ccc(OC(=O)CCNc3nnc(C)s3)c(OC)c2)C(=O)CCNc2nnc(C)s2)ccc1OC(=O)CCNc1nnc(C)s1 | 11.9%
O=C1C2C(C(=O)N1CC[Se][Se]CCN1C(=O)C3C(C1=O)[C@H]1C=C[C@@H]3C1)[C@H]1C=C[C@@H]2C1 (stereo not given in full) | -9.33% (active)
COc1ccc(OC)c(CCn2cncc2-c2c[nH]c3cc(Br)ccc23)c1 | 30.1%
CN(C)c1ncnc2c1ncn2C1CCCCO1 (stereo not given) | 101%
COc1ccc2c(c1)sc1nc(-c3ccc(Br)cc3)cn12 | 100%
O=C(Nc1ccccc1OC(=O)c1ccccc1)c1ccccc1 | 70.6%
Cc1csc(C#Cc2cncc(O)c2)n1 | 111%
COc1ccc2nc(NC(=O)CN3CCn4c(nnc4C(F)(F)F)C3)sc2c1 | 91.6%
CCOC(=O)C(Br)=P(c1ccccc1)(c1ccccc1)c1ccccc1 | 109%
C=CCN(/C=C/CN(CC=C)CC=C)CC=C | 108%

SMILES | growth
O=C1NC(=S)S/C1=C\c1cc(Br)ccc1O | 84.7%
COc1ccc(C(=O)/C=C/c2cccc(Nc3ccnc4cc(Cl)ccc34)c2)cc1 | 43.2%
CCCCCCCCCCOC(C)=O | 113%
O=C1C(=O)c2c(nc3ccc(Cl)cn23)-c2ccccc21 | -45.4% (active)
CC(=O)OCC(=O)[C@@]1(O)CC[C@H]2[C@@H]3CCC4=CC(=O)CC[C@]4(C)[C@@]3(F)[C@@H](O)C[C@@]21C | 108%
CCc1nn2c(-c3ccc(Cl)cc3C)c(-c3cc(OC)c(OC)c(OC)c3)nc2s1 | 88.9%
COc1cc(/C=C/C(=O)C(C(=O)/C=C/c2ccc(OC(=O)CCNC34CC5CC(CC(C5)C3)C4)c(OC)c2)C(=O)CCNC23CC4CC(CC(C4)C2)C3)ccc1OC(=O)CCNC12CC3CC(CC(C3)C1)C2 (stereo not given) | 32.2%
CN(C)c1ccc(-c2nc3ncc(Br)cc3o2)cc1 | 87.5%
CCCc1n(Cc2ccc3ccccc3c2)cc[n+]1Cc1ccc2ccccc2c1 | -28.2% (active)
N#Cc1c(-c2ccccc2)cc(-c2ccccc2)n(CCC(=O)O)c1=O | 72.9%
C=C1CCC2C3(C)COC(c4ccccc4)OC3CCC2(C)C1C/C=C1/C(=O)OCC1OC(C)=O (stereo not given) | 101%
O=C(CNC(=O)c1cccc2ccccc12)Nc1ccccc1Cc1ccccc1 | 52.1% [5 µM]
COC(=O)C1=CCC(n2cnc3c(N)ncnc32)O1 (stereo not given) | 92%
O=C(NC1CCCCC1)c1ccc(Nc2ncnc3c2cnn3-c2ccccc2)cc1 | 72%
COc1ccc(-c2cc(-c3cccnc3)nc3sc(C(=O)Nc4ccccc4)c(N)c23)cc1OC | 87.8%
Clc1ccc(C2=NN(c3ccc(Cl)cc3)C(c3cccc(Nc4ccnc5cc(Cl)ccc45)c3)C2)cc1 (stereo not given) | 85.2%
CCCCN=C(N)c1ccc(OCCSCCOc2ccc(C(N)=NCCCC)cc2)cc1 | 40.4%
C/C(=C\CCc1ccoc1)CC/C=C(\C)CCCC1COC(=O)C1 (stereo not given) | 106%
Oc1c(Cl)cc(Oc2cc(Cl)c(O)c(CN3CCOCC3)c2)cc1CN1CCOCC1 | 99.6%
CCOC(=O)CCN(c1c(Cl)ssc1=O)C(C)C | 105%

test system: NCI-H226 lung; experiment: as above; conditions: 10 µM unless noted

SMILES | growth
Cc1[nH]ccc2cc3nc4ccccc4c3cc12 | 27.2%
NS(=O)(=O)c1ccc(-n2ncc3c(N/N=C/c4ccccc4)ncnc32)cc1 | 107%
O=C(C(=O)c1cc(Br)ccc1O)c1cc(Br)ccc1O | 90.9%
COc1ccc(-c2cnc(SCC(=O)Nc3ccc(-c4nc5ccccc5s4)cc3)n2-c2ccc(OC)cc2)cc1 | 105%
N#CSCC1CC(O)(c2ccccc2)C(c2ccccc2)C(c2ccc(Cl)cc2)O1 (stereo not given) | 19.7%
OCc1n(Cc2ccc3ccccc3c2)cc[n+]1Cc1ccc2ccccc2c1 | 61.6%
c1ccc(-c2nc(Nc3nccnn3)c3ccccc3n2)cc1 | 87.5%
CCOC(=O)/C=C1/SC(=Nc2ccc(C#N)cc2)N(Cc2ccco2)C1=O | 70.3%
Cc1cnc2nc(-c3ccc(N(C)C)cc3)cn2c1 | 102%
COc1ccc2c(c1)c(CC(=O)[Se]C)c(C)n2C(=O)c1ccc(Cl)cc1 | -34% (active)
COc1cc(/C=C/C(=O)C(C(=O)/C=C/c2ccc(OC(=O)CCNc3nnc(C)s3)c(OC)c2)C(=O)CCNc2nnc(C)s2)ccc1OC(=O)CCNc1nnc(C)s1 | 24.5%
O=C1C2C(C(=O)N1CC[Se][Se]CCN1C(=O)C3C(C1=O)[C@H]1C=C[C@@H]3C1)[C@H]1C=C[C@@H]2C1 (stereo not given in full) | -46.9% (active)
COc1ccc(OC)c(CCn2cncc2-c2c[nH]c3cc(Br)ccc23)c1 | 41.5%
CN(C)c1ncnc2c1ncn2C1CCCCO1 (stereo not given) | 98.5%
COc1ccc2c(c1)sc1nc(-c3ccc(Br)cc3)cn12 | 101%
O=C(Nc1ccccc1OC(=O)c1ccccc1)c1ccccc1 | 104%
Cc1csc(C#Cc2cncc(O)c2)n1 | 109%
COc1ccc2nc(NC(=O)CN3CCn4c(nnc4C(F)(F)F)C3)sc2c1 | 92.2%
CCOC(=O)C(Br)=P(c1ccccc1)(c1ccccc1)c1ccccc1 | 104%
C=CCN(/C=C/CN(CC=C)CC=C)CC=C | 95.7%

SMILES | growth
O=C1NC(=S)S/C1=C\c1cc(Br)ccc1O | 91.4%
COc1ccc(C(=O)/C=C/c2cccc(Nc3ccnc4cc(Cl)ccc34)c2)cc1 | 54.3%
CCCCCCCCCCOC(C)=O | 98.6%
O=C1C(=O)c2c(nc3ccc(Cl)cn23)-c2ccccc21 | -53.9% (active)
CC(=O)OCC(=O)[C@@]1(O)CC[C@H]2[C@@H]3CCC4=CC(=O)CC[C@]4(C)[C@@]3(F)[C@@H](O)C[C@@]21C | 68.8%
CCc1nn2c(-c3ccc(Cl)cc3C)c(-c3cc(OC)c(OC)c(OC)c3)nc2s1 | 87%
COc1cc(/C=C/C(=O)C(C(=O)/C=C/c2ccc(OC(=O)CCNC34CC5CC(CC(C5)C3)C4)c(OC)c2)C(=O)CCNC23CC4CC(CC(C4)C2)C3)ccc1OC(=O)CCNC12CC3CC(CC(C3)C1)C2 (stereo not given) | 31.4%
CN(C)c1ccc(-c2nc3ncc(Br)cc3o2)cc1 | 97.9%
CCCc1n(Cc2ccc3ccccc3c2)cc[n+]1Cc1ccc2ccccc2c1 | 0.228% (active)
N#Cc1c(-c2ccccc2)cc(-c2ccccc2)n(CCC(=O)O)c1=O | 69.2%
C=C1CCC2C3(C)COC(c4ccccc4)OC3CCC2(C)C1C/C=C1/C(=O)OCC1OC(C)=O (stereo not given) | 59.6%
O=C(CNC(=O)c1cccc2ccccc12)Nc1ccccc1Cc1ccccc1 | 72.3% [5 µM]
COC(=O)C1=CCC(n2cnc3c(N)ncnc32)O1 (stereo not given) | 87.5%
O=C(NC1CCCCC1)c1ccc(Nc2ncnc3c2cnn3-c2ccccc2)cc1 | 19.1%
COc1ccc(-c2cc(-c3cccnc3)nc3sc(C(=O)Nc4ccccc4)c(N)c23)cc1OC | 77.2%
Clc1ccc(C2=NN(c3ccc(Cl)cc3)C(c3cccc(Nc4ccnc5cc(Cl)ccc45)c3)C2)cc1 (stereo not given) | 88%
CCCCN=C(N)c1ccc(OCCSCCOc2ccc(C(N)=NCCCC)cc2)cc1 | 59.2%
C/C(=C\CCc1ccoc1)CC/C=C(\C)CCCC1COC(=O)C1 (stereo not given) | 104%
Oc1c(Cl)cc(Oc2cc(Cl)c(O)c(CN3CCOCC3)c2)cc1CN1CCOCC1 | 92.7%
CCOC(=O)CCN(c1c(Cl)ssc1=O)C(C)C | 112%
